In the library only some 18% were active in any assay of this set; here they are far more common.
TDP1 block = qHTS Assay for Inhibitors of Tyrosyl-DNA Phosphodiesterase (TDP1); Potency, µM (doses to about 130 µM), for the others: at the highest dose activity change, negative = inhibition, hits mostly inhibitors; 350,000 tested, 0.28% active; AID 485290, 2010; Tyrosyl-DNA phosphodiesterase 1 (Homo sapiens), Q9NUW8; recombinant TDP1, AlphaScreen DNA substrate cleavage; note: potency is the fitted concentration of half-maximal effect; % is set by controls: 0 for no effect and ±100 for the full control effect; nearly all actives have a fitted effect of over 40% in size
Target sequence (Q9NUW8 whole entry, looked up): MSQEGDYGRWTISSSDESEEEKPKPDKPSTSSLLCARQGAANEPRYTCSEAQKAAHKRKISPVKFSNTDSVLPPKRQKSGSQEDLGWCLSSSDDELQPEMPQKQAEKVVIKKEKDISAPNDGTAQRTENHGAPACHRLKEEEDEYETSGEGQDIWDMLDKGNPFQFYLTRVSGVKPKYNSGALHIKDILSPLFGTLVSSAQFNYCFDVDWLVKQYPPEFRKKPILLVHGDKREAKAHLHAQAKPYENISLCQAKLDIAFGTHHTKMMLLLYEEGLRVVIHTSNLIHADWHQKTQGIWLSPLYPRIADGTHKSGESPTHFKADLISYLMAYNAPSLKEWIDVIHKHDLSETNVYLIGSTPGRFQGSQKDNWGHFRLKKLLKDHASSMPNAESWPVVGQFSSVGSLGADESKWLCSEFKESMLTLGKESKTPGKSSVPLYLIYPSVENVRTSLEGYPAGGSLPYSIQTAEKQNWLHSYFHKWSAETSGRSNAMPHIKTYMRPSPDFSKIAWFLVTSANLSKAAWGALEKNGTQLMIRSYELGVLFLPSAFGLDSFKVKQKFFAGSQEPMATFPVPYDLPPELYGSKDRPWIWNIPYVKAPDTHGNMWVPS
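Signal: AlphaScreen proximity between streptavidin donor and anti-FITC acceptor beads on intact substrate. Reaction: Tdp1 1 nM, substrate 15 nM final, 5 min RT after 15 min compound preincubation.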
HepG2 viability = qHTS for Inhibitors of TGF-b: Cytotox Counterscreen | Potency, µM (highest dose often 46.1 µM), without a hit: top-dose activity change, negative = cytotoxicity, actives largely listed as cytotoxic | 410,000 tested, 0.76% active | HepG2 CAGA-GFP viability, ATP luminescence, 18 h; note: potency is the fitted concentration of half-maximal effect
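HepG2 CAGA-GFP cells (1000/well, DMEM with 1% FBS) received compound, then TGF-beta at 500 pg/mL final, and were incubated 18 hours at 37 degrees C. Viability was read by CellTiter-Glo luminescence. Media-only wells were set as complete cell-killing and DMSO as no toxicity.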
IL-1B inflam inh = qHTS for Inhibitors of Inflammasome Signaling: IL-1-beta AlphaLISA Primary Screen; THP-1 LPS/ATP IL-1B secretion, AlphaLISA, 16 h; hits give low values; activity change, % at 57.5 µM; 360,000 tested, 4.7% active; in the data active = activity change below about -50%; inconclusive = mostly about -30% to -49%; note: % is set by controls: 0 for no effect and ±100 for the full control effect
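THP-1 cells pretreated 1 hr with compounds (up to 57.5 uM final), then stimulated with LPS (250 ng/mL final) plus ATP (1.25 mM final); secreted IL-1B measured by AlphaLISA after 16 hr, decreased signal indicating inhibition.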
TGFb SMAD3 inh = qHTS for Inhibitors of TGF-b | 410,000 tested, 1.2% active | AID 588855, 2011 | HepG2 CAGA-GFP TGF-b/SMAD3 reporter, GFP fluorescence, 18 h; TGF-beta stimulated, 500 pg/mL final | Potency, µM (highest dose often 46.1 µM), inactives show at the highest dose activity, negative = inhibition, most hits filed as inhibitors; note: potency is the fitted concentration of half-maximal effect; % is set by controls: 0 for no effect and ±100 for the full control effect; nearly all actives have a fitted effect of over 65% in size
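Read-out: total well GFP (ex488/em500-530) summed from mean per-cell fluorescence. Cells: HEPG2 CAGA-GFP, 1% FBS DMEM, 18 h at 37 degrees C with 500 pg/mL final TGF-beta. Unstimulated wells served as the full-inhibition control; stimulated DMSO wells = 0%.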
TDP1 cell CPT = qHTS for Inhibitors of human tyrosyl-DNA phosphodiesterase 1 (TDP1): qHTS in cells in presence of CPT; AID 686979, 2013; 420,000 tested, 12% active; chicken DT40 Tdp1-/-;hTDP1 cells + 20 nM CPT, ATP luminescence, 48 h; Potency, µM (titrated, usually from 46.2 µM), for inactives: at the highest dose activity change, negative = growth inhibition, usual class: inhibitors; note: potency is the fitted concentration of half-maximal effect; % is set by controls: 0 for no effect and ±100 for the full control effect; nearly all actives have a fitted effect of over 55% in size
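Chicken DT40 Tdp1-/- cells stably complemented with human TDP1 were seeded at 400 cells/well in medium containing 20 nM camptothecin, exposed to pin-transferred compounds, and grown at 37 °C for at least 48 hr. Viability was read as ATP luminescence.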
DT40 TDP1 no CPT = qHTS for Inhibitors of human tyrosyl-DNA phosphodiesterase 1 (TDP1): qHTS in cells in absence of CPT. 420,000 tested, 15% active. AID 686978, 2013. Potency, µM (highest dose often 46.2 µM), for inactives: at the highest dose activity change, negative = growth inhibition, most hits filed as inhibitors. DT40 Tdp1-/- hTDP1 cells, no CPT, ATP luminescence, 48 h; note: potency is the fitted concentration of half-maximal effect; % is set by controls: 0 for no effect and ±100 for the full control effect; nearly all actives have a fitted effect of over 55% in size
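Chicken DT40 Tdp1-/- cells stably complemented with human TDP1 were seeded at 400 cells/well with DMSO in place of 20 nM camptothecin. After compound pinning, cells grew at least 48 hr at 37 °C; viability read by CellTiter-Glo luminescence.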
* marks the source's active call; other numbers are inactive results; ? = inconclusive; . = no result shown; [ ] = dose if it differs, or a comment. Unless noted, calls come from the whole dose curve; as a rule, active = well fitted curve in the direction sought with a large enough effect; inconclusive = small, poorly fitted or top-dose-only effect, or another doubt; inactive = no such curve, though single readings can be large; an effect the other way counts as inactive or inconclusive.

SMILES | TDP1 block | HepG2 viability | IL-1B inflam inh | TGFb SMAD3 inh | TDP1 cell CPT | DT40 TDP1 no CPT
Cc1ccc(S(=O)(=O)NC(CC(C)C)C(=O)N2CCCCCCC2)cc1 (stereo unspecified) | -2% | -10% | -17 | ? | ? | ?
CCOC(=O)c1cc2c(=O)n3cccc(C)c3nc2n(Cc2ccco2)c1=NC(=O)c1ccccc1 | -2% | -6% | 15 | -7% | 29µM* | ?
Cc1ccc2nc(N3CCN(C(=O)c4cccs4)CC3)c(C#N)cc2c1 | -4% | -16% | -59* | -13% | 21µM* | 15µM*
NC(=O)c1cc2cc([N+](=O)[O-])ccc2oc1=O | 5% | 3% | -12 | -1% | -11% | -15%
COc1cc(NC(=O)CSc2nnc3ccccn23)cc(OC)c1OC | . | -3% | 29 | -2% | 8% | -11%
O=C1S/C(=C\c2ccc(N3CCOCC3)o2)C(=O)N1Cc1c(F)cccc1Cl | 2% | 8% | 20 | 17% | 7.3µM* | ?
Cc1cc(-c2csc(NC(=O)c3ccc(S(=O)(=O)N(C)C)cc3)n2)c(C)n1-c1ccccc1 | 8% | 6% | 7 | ? | ? | 18µM*
COc1ccccc1C(=O)Nc1c(C(=O)N(C)c2ccccc2)sc2nc(C)cc(C)c12 | 1% | -35% | . | -1% | ? | ?
O=S(=O)(Nc1ccc(N2CCCCC2)cc1)c1cccc2cccnc12 | 7% | -3% | 13 | 0% | ? | ?
CCN(CC)Cc1c(O)ccc2c(-c3ccccc3)cc(=O)oc12 | -2% | -2% | -2 | -1% | -2% | -14%
Cc1cc(C)cc(C(=O)NCCC(=O)N2CCC3(CC2)NCCc2[nH]cnc23)c1 | 4% | 6% | -7 | -4% | -7% | 2%
COCCNC(=O)c1cn(C2CCN(C3CCCC3)CC2)nn1 | . | . | . | . | 0%[9.04 µM] | 6%
CN1CCCC1CCNc1ccc2c(=O)c3ccccc3oc2c1 (stereo unspecified) | . | -14% | -83* | -11% | ? | 18µM*
COc1ccccc1N(CC(=O)NCc1ccco1)C(=O)CCC(=O)Nc1ccccn1 | 4% | 1% | 10 | 9% | 17% | -14%
CN1CCN(C(=O)c2ccc3c(c2)N(Cc2cccc(Cl)c2)C(=O)c2ccccc2S3=O)CC1 (stereo unspecified) | . | 4% | -3 | 12% | -4% | -13%
COCC(=O)Nc1cc(Cl)ccc1C(F)(F)F | 4% | . | . | . | . | .
CSCCC(NS(=O)(=O)c1ccc2c(c1)OCCO2)C(=O)N(C)Cc1ccccc1F (stereo unspecified) | 2% | -3% | -10 | 10% | ? | 21µM*
Cc1ccccc1NC1=NC(=S)N(c2ccccc2)C12CCCCC2 | 4% | -3% | 0 | -4% | 18µM* | ?
O=C1C=C(N2CCOCC2)c2cccc3cccc1c23 | . | -6% | -8 | 6% | -27% | 15µM*
COc1ccccc1-n1cnc2cc(NCc3cccs3)ccc21 | 10% | 0% | -8 | ? | 0.73µM* | 0.92µM*
C[C@H]1CN([C@@H](C)CO)C(=O)CCCn2nncc2CO[C@@H]1CN(C)Cc1ccccc1C(F)(F)F | . | -37% | -11 | -15% | 18µM* | -21%
CCCCOC(=O)c1ccc(Nc2nc3ccc(C(=O)c4ccccc4)cc3n3cnnc23)cc1 | 6% | 5% | . | ? | 21µM* | 16µM*

Bioassay records deposited in PubChem by National Center for Advancing Translational Sciences (NCATS).
